Values without a mark were called inactive. Inconclusive results are not listed. A call without a number means that no potency is given here. Active and inactive are the calls of the source. Unless noted, the call rests on the fitted dose curve; in most records, active means well fitted curve in the direction sought with a large enough effect in the repeat runs; inconclusive means weak or mixed curves; inactive means no such curve, though single readings can be large; an effect the other way counts as inactive or inconclusive.
Assays:
[1] = target: Thyrotropin receptor (Homo sapiens) (UniProt P16473); test: qHTS assay to identify small molecule antagonists of the thyroid stimulating hormone receptor (TSHR) signaling pathway (AID 1259385; calls by dose curve; further: nearly all actives have a fitted effect of over 20% in size)
In short: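 Antagonist mode: compound-treated TSHR-expressing HEK293 cells were stimulated with 1.5 ng/mL TSH (final) in presence of Ro20-1724 for 30 min at RT. HTRF cAMP detection after 1 h; each compound tested at 15 concentrations, triplicate.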

[2] = qHTS assay to identify small molecule agonists of the estrogen receptor alpha (ER-alpha) signaling pathway in the presence of an antagonist - cell viability counter screen (AID 1259386);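 further: series mostly up to about 92 µM; cells exposed to compounds for 22 h at 37 °C before the viability read; nearly all actives have a fitted effect of over 30% in size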
In short: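 Cytotoxicity was measured in parallel with the ERE-luciferase agonist screen, in the same wells. The cells were VM7Luc4E2, which endogenously express ER-alpha, and treatment was with compounds plus 10.0nM ICI-182,780 for 22hr.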

[3] = target: Progesterone receptor (Homo sapiens) (UniProt P06401); test: qHTS assay to identify small molecule agonists of the progesterone receptor (PR) signaling pathway (AID 1346784; calls by dose curve; further: nearly all actives have a fitted effect of over 30% in size; further: potency means the concentration at half of the fitted maximal effect)
In short: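 Using charcoal-stripped serum (2%) to limit endogenous steroids, PR-UAS-bla HEK 293T cells received compounds for 16 hr at 37C after 6 hr plating; beta-lactamase FRET fluorescence was recorded following 2 hr substrate loading at room temperature.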

[4] = target: Progesterone receptor (Homo sapiens) (UniProt P06401); test: qHTS assay to identify small molecule antagonists of the progesterone receptor (PR) signaling pathway (AID 1346795; active means well fitted inhibition curve with a large enough effect in the signal ratio in the repeat runs, not every such curve was filed as active; the % refers to the signal ratio; further: potency means the concentration at half of the fitted maximal effect)
In short: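 Inhibition of R5020-induced (1 nM final) beta-lactamase reporter signal in PR-UAS-bla HEK293T cells was scored by FRET fluorescence after overnight (16 hr) compound treatment.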

[5] = qHTS assay to identify small molecule antagonists of the progesterone receptor (PR) signaling pathway - cell viability counter screen (AID 1346798); further: series mostly up to about 92 µM; nearly all actives have a fitted effect of over 50% in size
In short: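 ATP content as viability readout: CellTiter-Glo luminescence, 30 min room temperature, in PR-UAS-bla HEK293T cells after 16 hr compound/R5020 treatment at 37C and 5% CO2.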

[6] = qHTS assay to identify small molecule antagonists of the TGF-beta/Smad signaling pathway - cell viability counter screen (AID 1346824); further: nearly all actives have a fitted effect of over 50% in size
In short: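 Cytotoxicity counter-screen run in the same wells as the beta-lactamase Smad reporter read: CellTiter-Glo luminescence after 30 min at room temperature. HEK 293T SBE-bla cells had 5 hr compound exposure at 37 C with TGF-beta1 (0.25 ng/mL stock).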

[7] = qHTS assay to identify small molecule agonists of the TGF-beta/Smad signaling pathway - cell viability counter screen (AID 1346829); further: top concentration of the series differs between compounds; nearly all actives have a fitted effect of over 45% in size
In short: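 Luminescence from CellTiter-Glo, read after a 30 min room-temperature incubation, gives cell viability of SBE-bla HEK 293T cells treated 5 hr with compounds at 37 C.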

[8] = qHTS assay to identify small molecule agonists of the TGF-beta/Smad signaling pathway (AID 1346859; active means well fitted activation curve with a large enough effect in the signal ratio in the repeat runs, not every such curve was filed as active; the % refers to the signal ratio; further: series mostly up to about 77 µM)
In short: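 Stable Smad binding element-beta-lactamase HEK 293T cells; 5 hr compound exposure at 37 C under 5% CO2; 2 hr room-temperature substrate step; fluorescence excited at 405 nm, collected at 460 nm and 530 nm.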

[9] = target: Thyrotropin-releasing hormone receptor (Homo sapiens) (UniProt P34981); test: qHTS assay to identify small molecule antagonists of the thyrotropin-releasing hormone receptor (TRHR) signaling pathway (AID 1346877; active means well fitted inhibition curve with a large enough effect in the repeat runs, not every such curve was filed as active; further: series mostly up to about 51 µM)
In short: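 Antagonism is measured as suppression of the calcium response to 1 nM TRH in TRHR-HEK293 cells that have been dye-loaded for 2 h at 37 °C after overnight plating. Each compound is tested at 15 concentrations in triplicate.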

[10] = target: Thyrotropin-releasing hormone receptor (Homo sapiens) (UniProt P34981); test: qHTS assay to identify small molecule agonists of the thyrotropin-releasing hormone receptor (TRHR) signaling pathway (AID 1346891; calls by dose curve;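 further: HEK293 cells expressing TRHR with calcium dye readout; series mostly up to about 58 µM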)
In short: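 In 1536-format, 1500 TRHR-Hek293 cells per well grew 18 h, took up calcium dye for 2 h at 37 °C, received compound, and were read kinetically; 15-point titrations, triplicates.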

[11] = Caspase-3/7 induction in HepG2 cells by small molecules, qHTS assay (AID 1346978); further: nearly all actives have a fitted effect of over 15% in size
In short: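 Caspase-3/7 induction was measured by Caspase-Glo 3/7 luminescence (30 min, room temperature) after a 17 hr compound exposure of wild-type HepG2 cells seeded at 2,000 per well and pre-incubated 5 hr.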

[12] = Caspase-3/7 induction in CHO-K1 cells by small molecules, qHTS cell viability counter screen (AID 1346979); further: nearly all actives have a fitted effect of over 35% in size
In short: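 To flag cytotoxic compounds, treated CHO-K1 wild-type cells were given CellTiter-Fluor at 16hr and read fluorescently after 1hr at 37C; the caspase-3/7 luminescence was measured in these same wells.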

[13] = Caspase-3/7 induction in CHO-K1 cells by small molecules, qHTS assay (AID 1346980); further: nearly all actives have a fitted effect of over 15% in size
In short: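 Luminescent Caspase-Glo 3/7 read (30min, room temperature) quantified apoptosis induction. Cells were wild-type CHO-K1, treated with compound for 17hr at 37 C and 5% CO2.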

[14] = Caspase-3/7 induction in HepG2 cells by small molecules, qHTS cell viability counter screen (AID 1346981); further: series mostly up to about 92 µM; nearly all actives have a fitted effect of over 30% in size
In short: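 Cell viability is measured as a cytotoxicity counter screen alongside the Caspase-Glo 3/7 readout in identical wells. Wild-type HepG2 cells are treated with test compounds for 16 hr at 37 C before CellTiter-Fluor addition and a 1-hr incubation.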

[15] = target: Nuclear receptor subfamily 1 group I member 2 (Homo sapiens) (UniProt O75469); test: Human pregnane X receptor (PXR) small molecule agonists, qHTS assay (AID 1346982); further: nearly all actives have a fitted effect of over 35% in size; further: potency means the concentration at half of the fitted maximal effect
In short: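 Cells: HepG2 stably carrying PXR-Luc. Medium held 5% charcoal-stripped FBS. Compounds in DMSO added after 5 hr plating, incubated 24 hr, then luminescence quantified with ONE-Glo.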

[16] = qHTS assay to identify small molecule agonists of the progesterone receptor (PR) signaling pathway - cell viability counter screen (AID 1346799; calls by dose curve; further: nearly all actives have a fitted effect of over 45% in size)
In short: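 Cytotoxicity in PR-bla HEK293T cells: 16 h compound, 37C; CellTiter-Glo added post-FRET read; luminescence after 30 min RT.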

[17] = Human pregnane X receptor (PXR) small molecule agonists, qHTS cell viability counter screen (AID 1346977); further: nearly all actives have a fitted effect of over 50% in size
In short: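 Readout is CellTiter-Fluor fluorescence from PXR-Luc HepG2 cells. Plated cells rested 5hr, then were treated with compounds for 24hr at 37C and 5% CO2, with reagent present during the last hour.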

[18] = target: Nuclear receptor subfamily 1 group I member 2 (Rattus norvegicus) (UniProt Q9R1A7); test: Rat pregnane X receptor (rPXR) activation by small molecules, qHTS assay (AID 1346983); conditions: rPXR luciferase reporter cells, One-Glo luminescence, 24 h; max activation: stronger effect = higher value; further: nearly all actives have a fitted effect of over 20% in size
In short: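 Luminescent readout (One-Glo luciferase, 30 min room temperature) followed 24 hr compound treatment at 37 C of rPXR cells plated 2,000 per well and preincubated 5hr; qHTS format with compounds delivered in DMSO.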

[19] = target: Nuclear receptor subfamily 1 group I member 2 (Homo sapiens) (UniProt O75469); test: Human pregnane X receptor (PXR) activation by small molecules, qHTS assay (AID 1346985); further: nearly all actives have a fitted effect of over 40% in size
In short: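 DPX-2 cells (HepG2 co-transfected with a PXR response element and a CYP3A4-promoter luciferase construct) were seeded at 2,000 per well, rested 5 hr at 37C, then exposed to DMSO-dissolved compounds for 24 hr. Activation was read as luciferase luminescence.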

[20] = target: Cytochrome P450 2D6 (Homo sapiens) (UniProt P10635); test: Cytochrome P450 Family 2 Subfamily D Member 6 (CYP2D6) small molecule antagonists: luciferase reporter qHTS assay (AID 1671196); further: nearly all actives have a fitted effect of over 50% in size; further: potency means the concentration at half of the fitted maximal effect
In short: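 Enzyme and proluciferin substrate were first combined with test chemical for 10 min at room temperature. Adding NADPH regeneration solution started a 1 h reaction, stopped with luciferin detection reagent and read by luminescence 20 min later.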

Sequence of Thyrotropin-releasing hormone receptor (Homo sapiens) (P34981 whole entry, looked up): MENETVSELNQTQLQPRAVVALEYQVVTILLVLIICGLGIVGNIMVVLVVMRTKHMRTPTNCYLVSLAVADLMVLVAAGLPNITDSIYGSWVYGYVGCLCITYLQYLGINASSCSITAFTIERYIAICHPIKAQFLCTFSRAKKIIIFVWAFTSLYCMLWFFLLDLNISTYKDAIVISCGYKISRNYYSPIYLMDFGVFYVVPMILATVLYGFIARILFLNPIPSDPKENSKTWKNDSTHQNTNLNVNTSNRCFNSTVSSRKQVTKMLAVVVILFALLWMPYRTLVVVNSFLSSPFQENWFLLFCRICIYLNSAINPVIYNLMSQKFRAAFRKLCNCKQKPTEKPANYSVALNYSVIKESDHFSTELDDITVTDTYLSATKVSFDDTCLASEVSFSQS
Sequence of Thyrotropin receptor (Homo sapiens) (P16473 whole entry, looked up): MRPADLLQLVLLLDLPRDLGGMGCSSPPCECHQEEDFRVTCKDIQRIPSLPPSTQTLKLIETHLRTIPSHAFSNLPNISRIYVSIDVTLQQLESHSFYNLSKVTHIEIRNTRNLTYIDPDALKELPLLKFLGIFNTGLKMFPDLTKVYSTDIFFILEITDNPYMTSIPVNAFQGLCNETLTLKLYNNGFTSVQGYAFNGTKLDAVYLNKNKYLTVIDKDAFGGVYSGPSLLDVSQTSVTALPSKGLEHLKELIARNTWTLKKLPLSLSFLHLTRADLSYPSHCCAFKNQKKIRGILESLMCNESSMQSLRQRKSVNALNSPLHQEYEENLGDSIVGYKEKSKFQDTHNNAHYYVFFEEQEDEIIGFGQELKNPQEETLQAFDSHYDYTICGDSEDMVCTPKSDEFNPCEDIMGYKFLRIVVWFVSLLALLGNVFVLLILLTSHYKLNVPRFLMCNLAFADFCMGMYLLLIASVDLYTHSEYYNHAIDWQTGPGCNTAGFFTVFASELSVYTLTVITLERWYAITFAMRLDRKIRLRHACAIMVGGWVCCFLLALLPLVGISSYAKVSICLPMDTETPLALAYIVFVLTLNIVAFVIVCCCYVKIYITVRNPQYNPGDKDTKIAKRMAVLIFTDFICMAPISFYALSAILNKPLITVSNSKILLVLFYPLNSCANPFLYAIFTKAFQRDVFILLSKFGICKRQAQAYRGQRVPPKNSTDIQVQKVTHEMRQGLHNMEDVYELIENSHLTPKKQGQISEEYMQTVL
Sequence of Progesterone receptor (Homo sapiens) (P06401 whole entry, looked up): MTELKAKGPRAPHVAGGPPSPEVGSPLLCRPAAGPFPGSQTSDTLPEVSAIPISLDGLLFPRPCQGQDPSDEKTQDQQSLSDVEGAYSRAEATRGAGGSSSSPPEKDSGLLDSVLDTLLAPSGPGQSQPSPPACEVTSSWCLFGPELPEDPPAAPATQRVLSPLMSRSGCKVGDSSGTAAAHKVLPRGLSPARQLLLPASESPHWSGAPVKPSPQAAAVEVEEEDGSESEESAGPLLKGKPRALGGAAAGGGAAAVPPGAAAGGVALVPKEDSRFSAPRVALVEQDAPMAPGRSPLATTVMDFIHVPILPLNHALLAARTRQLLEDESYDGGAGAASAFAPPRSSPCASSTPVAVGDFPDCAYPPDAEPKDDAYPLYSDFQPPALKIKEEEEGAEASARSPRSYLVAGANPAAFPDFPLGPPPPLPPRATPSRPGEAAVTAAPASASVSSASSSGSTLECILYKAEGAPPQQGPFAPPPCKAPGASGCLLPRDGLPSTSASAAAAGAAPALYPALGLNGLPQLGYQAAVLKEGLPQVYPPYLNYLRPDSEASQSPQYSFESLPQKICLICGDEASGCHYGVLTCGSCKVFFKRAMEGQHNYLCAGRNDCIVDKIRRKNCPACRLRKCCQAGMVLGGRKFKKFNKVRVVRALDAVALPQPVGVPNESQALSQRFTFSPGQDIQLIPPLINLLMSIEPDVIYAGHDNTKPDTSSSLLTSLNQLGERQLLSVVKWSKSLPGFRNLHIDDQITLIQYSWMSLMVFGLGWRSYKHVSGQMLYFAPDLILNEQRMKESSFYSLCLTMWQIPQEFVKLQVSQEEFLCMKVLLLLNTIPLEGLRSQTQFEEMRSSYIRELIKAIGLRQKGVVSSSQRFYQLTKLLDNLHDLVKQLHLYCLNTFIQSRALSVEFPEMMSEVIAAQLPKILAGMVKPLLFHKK
Sequence of Nuclear receptor subfamily 1 group I member 2 (Homo sapiens) (O75469 whole entry, looked up): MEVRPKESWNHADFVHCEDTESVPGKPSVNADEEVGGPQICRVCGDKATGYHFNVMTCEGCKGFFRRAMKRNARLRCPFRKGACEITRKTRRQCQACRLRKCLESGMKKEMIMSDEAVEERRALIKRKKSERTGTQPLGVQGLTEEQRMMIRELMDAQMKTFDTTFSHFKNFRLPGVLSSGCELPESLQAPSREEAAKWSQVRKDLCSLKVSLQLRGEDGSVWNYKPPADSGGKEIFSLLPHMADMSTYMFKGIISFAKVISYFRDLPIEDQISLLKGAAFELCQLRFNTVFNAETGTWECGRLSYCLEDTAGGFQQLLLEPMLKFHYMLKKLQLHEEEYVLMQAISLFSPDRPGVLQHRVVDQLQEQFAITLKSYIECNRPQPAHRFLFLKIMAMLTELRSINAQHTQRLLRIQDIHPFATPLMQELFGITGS
Sequence of Cytochrome P450 2D6 (Homo sapiens) (P10635 whole entry, looked up): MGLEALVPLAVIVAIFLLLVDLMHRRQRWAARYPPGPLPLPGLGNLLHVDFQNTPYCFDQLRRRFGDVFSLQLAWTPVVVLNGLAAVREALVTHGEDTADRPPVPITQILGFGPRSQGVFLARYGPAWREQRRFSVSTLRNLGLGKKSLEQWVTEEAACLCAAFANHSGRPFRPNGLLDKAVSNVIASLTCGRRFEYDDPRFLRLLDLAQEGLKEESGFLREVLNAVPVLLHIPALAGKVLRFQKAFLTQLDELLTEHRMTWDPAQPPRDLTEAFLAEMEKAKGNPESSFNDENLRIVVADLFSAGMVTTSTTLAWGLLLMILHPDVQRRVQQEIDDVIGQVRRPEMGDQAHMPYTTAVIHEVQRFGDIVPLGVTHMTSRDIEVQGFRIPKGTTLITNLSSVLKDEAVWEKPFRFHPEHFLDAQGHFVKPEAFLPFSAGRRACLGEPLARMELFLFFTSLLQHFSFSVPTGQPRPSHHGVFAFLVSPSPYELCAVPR
Sequence of Nuclear receptor subfamily 1 group I member 2 (Rattus norvegicus) (Q9R1A7 whole entry, looked up): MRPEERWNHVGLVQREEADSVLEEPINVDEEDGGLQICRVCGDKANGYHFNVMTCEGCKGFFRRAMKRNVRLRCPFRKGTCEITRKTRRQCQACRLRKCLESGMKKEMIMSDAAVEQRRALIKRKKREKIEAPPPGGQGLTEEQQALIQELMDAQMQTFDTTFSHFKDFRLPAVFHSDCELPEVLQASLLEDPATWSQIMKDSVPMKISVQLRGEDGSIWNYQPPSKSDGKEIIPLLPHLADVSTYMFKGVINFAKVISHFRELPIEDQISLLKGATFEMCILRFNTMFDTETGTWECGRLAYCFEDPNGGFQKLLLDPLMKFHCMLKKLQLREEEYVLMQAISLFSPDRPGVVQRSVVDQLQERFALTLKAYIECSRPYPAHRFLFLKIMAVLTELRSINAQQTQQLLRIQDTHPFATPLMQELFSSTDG

| Compound | Potency [1] | Potency [2] | Potency [3] | Potency [4] | Potency [5] | outcome [6] | outcome [7] | outcome [8] | outcome [9] | outcome [10] | Potency [11] | Potency [12] | Potency [13] | Potency [14] | Potency [15] | Potency [16] | Potency [17] | max activation [18] | Potency [19] | Potency [20] |
| --- | --- | --- | --- | --- | --- | --- | --- | --- | --- | --- | --- | --- | --- | --- | --- | --- | --- | --- | --- | --- |
| C=CC(=O)NC(C)(C)C | inactive | inactive | inactive | inactive | inactive | inactive | inactive | inactive | inactive | inactive | inactive | inactive | inactive | inactive | inactive | – | – | – | – | – |
| Nc1ccc(C(=O)Oc2ccccc2)c(O)c1 | inactive | inactive | inactive | 23.7 µM (active) | inactive | – | inactive | inactive | inactive | inactive | inactive | inactive | inactive | inactive | inactive | inactive | inactive | 0.405% | inactive | – |
| CCCCOC(=O)C(C)Oc1ccc(Oc2ccc(C(F)(F)F)cn2)cc1 (stereo not given) | inactive | inactive | inactive | inactive | inactive | – | inactive | inactive | – | – | inactive | inactive | inactive | inactive | – | inactive | – | – | – | – |
| O=[N+]([O-])c1cccc(I)c1 | inactive | inactive | inactive | inactive | inactive | – | inactive | inactive | – | – | inactive | inactive | inactive | inactive | inactive | inactive | – | – | – | inactive |
| COc1ccc(C(=O)Nc2ccccc2)cc1[N+](=O)[O-] | inactive | inactive | inactive | 54.9 µM (active) | inactive | inactive | inactive | – | inactive | inactive | inactive | inactive | inactive | – | 30.9 µM (active) | inactive | inactive | – | – | 40.2 µM (active) |
| CC(Cc1ccccc1)(NC(=O)CN)c1ccccc1 (stereo not given) | inactive | inactive | inactive | inactive | inactive | – | inactive | inactive | – | – | inactive | inactive | inactive | inactive | – | inactive | inactive | – | – | – |
| Nc1ccc(F)cc1F | inactive | inactive | inactive | inactive | inactive | – | inactive | inactive | – | – | inactive | inactive | inactive | inactive | inactive | inactive | inactive | – | – | – |
| CC1(C)CC(=O)CC(C)(C)N1 | inactive | inactive | inactive | inactive | inactive | – | inactive | inactive | inactive | inactive | inactive | inactive | inactive | – | inactive | inactive | inactive | – | – | inactive |
| FC1(F)C(F)(F)C(F)(F)C2(F)C(F)(C1(F)F)C(F)(F)C(F)(F)C1(F)C(F)(F)C(F)(F)C(F)(F)C(F)(F)C12F (stereo not given) | inactive | inactive | inactive | inactive | inactive | inactive | inactive | inactive | – | – | inactive | – | inactive | inactive | inactive | inactive | – | – | – | – |
| O=[N+]([O-])c1ccc(Cl)cc1Cl | inactive | inactive | 24 µM (active) | inactive | inactive | inactive | inactive | inactive | inactive | inactive | inactive | inactive | inactive | inactive | inactive | – | inactive | – | – | – |
| CCCCOC(=O)CC#N | inactive | inactive | inactive | inactive | inactive | inactive | inactive | inactive | – | – | inactive | inactive | inactive | inactive | inactive | inactive | inactive | – | – | 5.27 µM (active) |
| CC1(C)C(=O)NC(=O)N1CO | inactive | inactive | inactive | inactive | inactive | inactive | inactive | inactive | – | – | inactive | inactive | inactive | inactive | inactive | inactive | inactive | – | – | inactive |
| COC(=O)Cc1cccc2ccccc12 | inactive | inactive | inactive | inactive | inactive | inactive | inactive | inactive | – | – | inactive | inactive | inactive | – | inactive | inactive | inactive | – | – | – |
| CC(C)(C)N | inactive | inactive | inactive | inactive | inactive | inactive | inactive | inactive | – | – | inactive | inactive | inactive | inactive | inactive | inactive | – | – | – | inactive |
| CCCCCCCCCCCCSC#N | inactive | inactive | inactive | inactive | inactive | inactive | inactive | inactive | – | – | inactive | inactive | inactive | inactive | inactive | inactive | – | – | – | inactive |
| COc1ccc(/C(C)=C/C(=O)O)c(OC)c1 | inactive | inactive | inactive | inactive | inactive | – | inactive | inactive | – | – | inactive | inactive | inactive | inactive | – | inactive | inactive | – | – | inactive |
| OCCOc1cccc(OCCO)c1 | inactive | inactive | inactive | inactive | inactive | – | inactive | inactive | inactive | inactive | inactive | inactive | inactive | inactive | inactive | inactive | inactive | – | – | inactive |
| CCCC1CCCC(=O)O1 (stereo not given) | inactive | inactive | inactive | inactive | inactive | – | inactive | – | inactive | inactive | inactive | inactive | inactive | inactive | inactive | inactive | inactive | – | – | inactive |

From PubChem BioAssay (Tox21)
